Among the test systems are SK-MEL-2 melanoma; EKVX NSCLC; SN12C renal; UO-31 renal; TK-10 renal; ACHN renal; CAKI-1 renal; A498 renal; CCRF-CEM leukemia; MOLT-4 leukemia; OVCAR-8 ovarian; OVCAR-5 ovarian; OVCAR-4 ovarian; SK-OV-3 ovarian; IGROV1 ovarian; HS 578T breast; NCI/ADR-RES ovarian; SR leukemia; RPMI-8226 leukemia; OVCAR-3 ovarian.
What all share (test): NCI-60 one-dose screen, 48 h (100 = growth as untreated, 0 = no growth, -100 = all killed)
Common to all, as to conditions: 10 µM unless noted

The panel holds about 83,000 compounds, 20% with a hit somewhere; the sample as a whole holds those more often.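 Step 1: grow cells in 96-well plates. Step 2: add test compound at a single concentration. Step 3: incubate 48 h. Step 4: record percent growth.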 A number with no mark means an inactive call. Calls of active or inactive are those of the source. Rule for the calls: active = growth percent below 10; inactive = the rest.

Take `COc1ccc(Nc2nnc(SCc3ccccc3F)s2)cc1`: the growth in the experiment with SK-MEL-2 melanoma is 82.9%; with EKVX NSCLC, 94.9%; in the experiment with SN12C renal, 107%; in the experiment on UO-31 renal, 78.6%; in the experiment with TK-10 renal, 123%; with ACHN renal it was 106%. In addition, the growth was 103% in the experiment with CAKI-1 renal; 91.4% in the experiment with A498 renal; 76.4% in the experiment with CCRF-CEM leukemia; 94.8% with MOLT-4 leukemia; 100% in the experiment with OVCAR-8 ovarian; 92.8% in the experiment with OVCAR-5 ovarian. Besides, the growth was 99.4% in the experiment with OVCAR-4 ovarian; 90.9% in the experiment with SK-OV-3 ovarian; 8.8% (active) in the experiment with IGROV1 ovarian; 98% with HS 578T breast; 99.1% in the experiment on NCI/ADR-RES ovarian.
As to `CNC(=O)c1cc(Oc2ccc3nc(Nc4ccc(Cl)c(C(F)(F)F)c4)ccc3c2)ccn1`, the growth in the experiment on SK-MEL-2 melanoma was 75.9%; with EKVX NSCLC, 62.6%; in the experiment on SN12C renal it was 71.1%; in the experiment with UO-31 renal it was 57.8%; in the experiment on TK-10 renal it was 54.5%; in the experiment on ACHN renal it was 49.4%. In addition, the growth was 92.7% in the experiment with CAKI-1 renal; 61.8% in the experiment on A498 renal; 42.2% with CCRF-CEM leukemia; 30% in the experiment with SR leukemia; 53.8% with RPMI-8226 leukemia; 58.4% in the experiment with OVCAR-8 ovarian. In addition, the growth with OVCAR-5 ovarian was 91.8%; in the experiment on OVCAR-4 ovarian, 56.3%; in the experiment on SK-OV-3 ovarian, 93.3%; with IGROV1 ovarian, 83.8%; in the experiment with OVCAR-3 ovarian, 61.5%; with HS 578T breast, 77.8%. Further, the growth in the experiment on NCI/ADR-RES ovarian was 65.5%.
Regarding `COC(=O)[C@]12CC[C@@H](C)[C@H](C)[C@@H]1C1=CC[C@@H]3[C@@]4(C)C(C=O)=C[C@@](C)(COS(C)(=O)=O)[C@@H]4C(=O)C[C@@]3(C)[C@]1(C)CC2`, the growth with SK-MEL-2 melanoma was 66.9%; in the experiment on EKVX NSCLC, 53.2%; in the experiment with SN12C renal it was 36.2%; in the experiment on UO-31 renal, 34.2%; in the experiment with TK-10 renal, 54.2%; in the experiment with ACHN renal, 17.8%. The growth in the experiment with CAKI-1 renal is 53.3%; in the experiment with A498 renal it was 98.2%; in the experiment with CCRF-CEM leukemia, 30.9%; with SR leukemia, 24.9%; in the experiment on RPMI-8226 leukemia, 23.4%; with OVCAR-8 ovarian, 44.6%. The growth in the experiment with OVCAR-5 ovarian is 67.1%; with OVCAR-4 ovarian, 37.7%; in the experiment with SK-OV-3 ovarian, 66.4%; in the experiment with IGROV1 ovarian, 52.1%; in the experiment on OVCAR-3 ovarian, 31.4%; in the experiment with HS 578T breast it was 62.3%. The growth in the experiment on NCI/ADR-RES ovarian was 38.6%.
In the case of `Cc1ccc(-n2nc3c(c(C#N)c2=O)CC(c2ccccc2Cl)C([N+](=O)[O-])=C3O)cc1` (centres undefined), the growth in the experiment on SK-MEL-2 melanoma is 99.2%; in the experiment on EKVX NSCLC, 90.2%; in the experiment with SN12C renal, 108%; in the experiment with UO-31 renal, 78.4%; in the experiment with TK-10 renal it was 123%; with ACHN renal it was 100%. The growth in the experiment on CAKI-1 renal was 84%; with A498 renal, 85.9%; with CCRF-CEM leukemia, 84.3%; in the experiment on MOLT-4 leukemia, 77.1%; with OVCAR-8 ovarian, 102%; with OVCAR-5 ovarian it was 108%. Besides, the growth was 90.4% with OVCAR-4 ovarian; 90% with IGROV1 ovarian; 103% in the experiment with OVCAR-3 ovarian; 94.7% in the experiment on HS 578T breast; 98.2% in the experiment with NCI/ADR-RES ovarian.
As to `CC(C)(C)CC(C)(C)Nc1c(-c2ccncc2)nc2cnccn12`, the growth is 106% in the experiment with SK-MEL-2 melanoma; 93.1% in the experiment with EKVX NSCLC; 102% in the experiment on SN12C renal; 86.7% with UO-31 renal; 99.2% with TK-10 renal; 87.7% in the experiment on ACHN renal. The growth in the experiment on CAKI-1 renal was 80.6%; in the experiment with A498 renal, 90.9%; in the experiment with CCRF-CEM leukemia it was 91.6%; with MOLT-4 leukemia, 94.1%; in the experiment with OVCAR-8 ovarian, 95.6%; in the experiment with OVCAR-5 ovarian, 93.7%. Further, the growth in the experiment on OVCAR-4 ovarian is 84%; with SK-OV-3 ovarian, 92.8%; with IGROV1 ovarian, 99.8%; in the experiment on OVCAR-3 ovarian, 102%; with HS 578T breast, 92.2%; in the experiment with NCI/ADR-RES ovarian it was 99.5%.
For `COC(=O)[C@]12CC[C@@H](C)[C@H](C)[C@@H]1C1=CC[C@@H]3[C@@]4(C)C(C=O)=C[C@@](C)(COC(=O)c5ccco5)[C@@H]4C(=O)C[C@@]3(C)[C@]1(C)CC2`, the growth is -31.8% (active) in the experiment on SK-MEL-2 melanoma; 38.3% with EKVX NSCLC; 42% in the experiment with SN12C renal; 29.7% in the experiment with UO-31 renal; 29.7% in the experiment on TK-10 renal; 13.4% in the experiment with ACHN renal. In addition, the growth in the experiment on CAKI-1 renal was 38.8%; in the experiment on A498 renal, 65.5%; with CCRF-CEM leukemia, 5.47% (active); in the experiment on SR leukemia, 32.5%; in the experiment on RPMI-8226 leukemia, 14.6%; in the experiment with OVCAR-8 ovarian it was 24.8%. Further, the growth in the experiment on OVCAR-5 ovarian is 59.4%; in the experiment on OVCAR-4 ovarian, 29.8%; with SK-OV-3 ovarian, 33.7%; in the experiment on IGROV1 ovarian, 51.8%; in the experiment on OVCAR-3 ovarian, 40.4%; in the experiment on HS 578T breast, 65.3%. Further, in the experiment with NCI/ADR-RES ovarian, the growth is 28.4%.
Consider `COc1cc(C(=O)/C=C/c2c(C(F)(F)F)nc3sccn23)cc(OC)c1OC`, for which the growth was 12.2% in the experiment with SK-MEL-2 melanoma; 10.6% in the experiment on EKVX NSCLC; 20.2% in the experiment with SN12C renal; -29.6% (active) in the experiment with UO-31 renal; 21.9% in the experiment with TK-10 renal; -69.4% (active) in the experiment with ACHN renal. Also, the growth was -16.5% (active) in the experiment with CAKI-1 renal; 61.4% in the experiment with A498 renal; -9.49% (active) in the experiment on CCRF-CEM leukemia; 0.936% (active) in the experiment with MOLT-4 leukemia; 12.2% with OVCAR-8 ovarian; 15.1% in the experiment on OVCAR-5 ovarian. Also, the growth in the experiment with OVCAR-4 ovarian was 17.8%; in the experiment with SK-OV-3 ovarian it was 2.13% (active); in the experiment on IGROV1 ovarian it was 23%; in the experiment on HS 578T breast, 37.4%; in the experiment with NCI/ADR-RES ovarian, -3.02% (active).
As to `O=C1/C(=C\c2cccnc2)SC(=S)N1CCc1ccc(O)cc1`, the growth in the experiment with SK-MEL-2 melanoma was 66.5%; in the experiment with EKVX NSCLC, 64.7%; with SN12C renal, 18.4%; with UO-31 renal, 37.4%; in the experiment on TK-10 renal, 38.5%; in the experiment on ACHN renal, 29.4%. The growth was 30.5% in the experiment on CAKI-1 renal; 85.1% with A498 renal; 23.9% with CCRF-CEM leukemia; 68.6% in the experiment on MOLT-4 leukemia; 62.6% in the experiment with OVCAR-8 ovarian; 58.8% in the experiment on OVCAR-5 ovarian. Further, the growth in the experiment with OVCAR-4 ovarian was 64%; with SK-OV-3 ovarian, 96.4%; in the experiment on IGROV1 ovarian, 62.9%; in the experiment with OVCAR-3 ovarian it was 35.7%; in the experiment with HS 578T breast it was 74.7%; in the experiment on NCI/ADR-RES ovarian it was 47.9%.

Source of the values: PubChem BioAssay (NCI).
